Sampled rows, rich in hits. Any-hit rate of the full collection: about 2.2%.
KLF5 inhibitor = inhibitors of KLF5 expression; 0.23% of 290,000 active; AID 1700; DLD-1 KLF5 promoter-luciferase reporter, luminescence; inhibition, % at 5 µM;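 active = inhibition above a per-plate limit of that plate's mean compound inhibition plus 3 SD, cut at about 60% in these data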;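 note: 0% = DMSO wells and 100% = LY294002 at 200 µM; higher means less KLF5 promoter-driven luciferase light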
aSyn UTR inh = 5' untranslated region of α-synuclein, MLPCN primary screen; inhibition, % (tested at 7.5 µM); AID 1813; alpha-synuclein 5'UTR reporter, inhibitor activity; 0.82% of 300,000 active; in the data active = inhibition above about 60%;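 note: H4 neuroglioblastoma cells stably carrying SNCA 5'UTR luciferase fusion; 0% = DMSO wells and 100% = positive control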
IEC-6 cytotox = kills IEC-6 intestinal cells in KLF5 counter-screen; IEC-6 cytotoxicity, luminescence viability; inhibition, % at 5 µM; 0.78% of 290,000 active; AID 1825; in the data active = inhibition above about 22%;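 note: 0% = plate median of test compound wells and 100% = cytotoxic reference compound wells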
BaF3 tox = counter-screen for JAK2V617F inhibitors: parental Ba/F3 viability inhibitors; CellTiter-Glo ATP luminescence; inhibition, % at 5.6 µM; 1.1% of 220,000 active;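 active = inhibition above a per-campaign cutoff, the mean inhibition of all tested compounds plus 3 SD, cut at about 27% in these data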;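 note: 0% = DMSO wells and 100% = JAK Inhibitor I control wells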
APP transl inh = APP translation inhibition. SH-SY5Y APP 5'UTR-luciferase reporter, luminescence. inhibition, % at 2 µM. 0.82% of 190,000 active. AID 1285;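 active = inhibition above a set limit, derived from the sample mean plus 3 SD, cut at about 45% in these data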
Ba/F3 V617F tox = lowers viability of Ba/F3 cells expressing EpoR and JAK2V617F. 1.1% of 220,000 active. ATP luminescence. inhibition, % at 5.6 µM;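 active = inhibition above the campaign mean plus 3 SD over all tested compounds, cut at about 24% in these data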;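 note: cytokine-independent growth of Ba/F3 cells driven by EpoR plus mutant JAK2; 0% = DMSO-treated cells and 100% = JAK inhibitor I control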
The depositor's hits bear a star; / = no result given; ! = a repeat was not active.

SMILES	KLF5 inhibitor	aSyn UTR inh	IEC-6 cytotox	BaF3 tox	APP transl inh	Ba/F3 V617F tox
CCCCn1c(N)c(N(CC(C)C)C(=O)c2cccs2)c(=O)[nH]c1=O	/	4	/	/	/	/
COc1ccc(/C=N\N=C2/SC(CC(=O)O)C(=O)N2c2ccc(O)cc2)cc1OC (centres undefined)	-16	15	-10	4	-5	-2
CC(Oc1ccc(Cl)cc1)C(=O)NNC(=S)NC(=O)c1ccco1 (centres undefined)	-32	39	2	4	2	-4
O=C(Nc1ccc2c(c1)nc1n2CCN(C2CCCCC2)C1)NC1CCCCC1	-22	-6	1	30*	-8	7
CN1CCc2c(sc3c2C(=O)NC(c2ccco2)N3)C1 (centres undefined)	-8	-18	8	30*	15	-2
COc1ccc(N/N=C(\C#N)C(N)=O)cc1	-9	-13	7	8	18	5
CC1CC(C)CN(S(=O)(=O)N2CCCC(C(=O)NCCc3ccccc3)C2)C1 (centres undefined)	-23	-22	2	/	/	/
CSC1=C(C#N)C(c2ccc(Cl)cc2)C2=C(CC(C)(C)CC2=O)N1 (centres undefined)	/	71*	/	/	/	/
Oc1ccc2nnc3c(Br)cnn3c2c1	-24	-1	-2	/	/	/
O=C(N/N=C/c1ccccc1)c1ccc(CN2C(=O)c3cccc4cccc2c34)cc1	13	9	4	10	13	0
CN(C)c1ccc2nc3ccc(=[N+](C)C)cc-3sc2c1	31	57	6	101*	62*	97*
Cc1coc2c1C(=O)C(=O)c1c-2ccc2c1CCCC2(C)C	-14	63*	-1	-7	8	-1
Cc1c(C)c2ccc(OCC(=O)Nc3nccs3)cc2oc1=O	-12	66*	1	/	/	/
CC(=O)N1CCc2c(sc(NC(=O)c3ccc4c(c3)OCCO4)c2C#N)C1	-21	-56	2	6	59*	-2
CCCOc1ccccc1C1C(C(=O)OC)=CN(C(C)C)C=C1C(=O)OC	-18	5	-12	7	18	2
Oc1c(CN2CCc3ccccc3C2)cc(Cl)c2cccnc12	-7	91*	-5	4	22	0
Cc1cccn2c(=O)nc(SCC(=O)NCc3ccccc3)nc12	/	-12	/	/	/	/
COc1ccc(OC)c(NC(=O)COC(=O)CSc2ccc(Cl)cc2)c1	-20	7	0	6	15	-1
O=[N+]([O-])c1cc(O)c2ncccc2c1	15	70*	16	10	29	0
CC(C)(C)c1nc(NC(=O)Nc2ccccc2)sc1Br	-49	-58	6	-4	-51	-4
CCN(CC1CCCO1)C(=O)CCc1nnc(Cc2ccc3c(c2)OCO3)o1 (centres undefined)	-18	-11	2	82*	-12	6
CCOC(=O)C1CCN(c2ncnc3c2cnn3-c2ccc(Cl)cc2)CC1	-5	65*	-4	2	10	-2
O=C(NNC(=O)c1ccccc1OCc1ccc(F)cc1)c1ccccc1O	41	68*	10	/	/	/
CC#CC[N+](C)(C)CCCCCCCCCC	5	-9	10	79*	/	95*
COc1ccc(CN(C(=O)c2snc(C(N)=O)c2N)C(C(=O)NC2CCCC2)c2cc(OC)ccc2OC)cc1 (centres undefined)	-3	8	7	/	/	/
SMILES	KLF5 inhibitor	aSyn UTR inh	IEC-6 cytotox	BaF3 tox	APP transl inh	Ba/F3 V617F tox
O=C(CNc1ccccc1)N/N=C/c1c(O)ccc2ccccc12	12	69*	5	/	/	/
COc1ccc(C(=O)CNc2ccc(C)cc2C)cc1	2	-56	1	-3	/	-1
Nc1ccc(-c2nc3c(Cl)cc(N)cc3[nH]2)cc1	42	85*	8	-5	63*	3
Cc1cn(C(=O)C(C)N2C(=O)c3ccccc3C2=O)c(C)n1 (centres undefined)	6	11	5	2	-11	-1
C[C@H]1CN(CCc2ccccc2)C(=O)[C@@H]1CC(=O)NCc1ccccc1	-32	-13	-3	/	/	/
CCOc1ccc(-c2cc(CCCC(=O)Nc3cccc(OC)c3)no2)cc1	2	68*	4	0	80*	-4
Cc1ccc(CN2C(=O)C(C)Nc3ncnc(N4CCOCC4)c32)cc1 (centres undefined)	/	14	/	/	/	/
Cc1nc(SCCC(=O)O)c2cc(-c3ccccc3)sc2n1	32	67*	5	/	/	/
CC[C@H](C)C(=O)O[C@H]1CCC=C2C=C[C@H](C)[C@H](CC[C@@H]3C[C@@H](O)CC(=O)O3)[C@H]21	16	40	3	27*!	5	62*
COc1cc2c3nnc(-c4ccc(F)cc4)c-3cn(Cc3ccccc3F)c2cc1OC	-15	/	-2	4	53*	1
Cc1ccc(OCCn2cnc3c2c(=O)n(C)c(=O)n3C)cc1	6	9	9	/	/	/
Cc1ccc(C(C)C)cc1OCCn1cncn1	-11	6	0	/	/	/
CSCCOC(=O)C1=C(C)NC(=O)NC1c1ccc2c(c1)OCO2 (centres undefined)	-8	9	5	/	/	/
[2H]C(CCOS(N)(=O)=O)c1ccc(C(C)(C)C)cc1 (centres undefined)	7	80*	13	/	/	/
CC(=O)Nc1ccc(NC(=O)c2cc(C)nn2-c2ccccc2)cc1	-23	-8	-2	6	10	1
COc1ccc(-n2nnnc2SCC(=O)c2cccc(OC)c2)cc1	3	5	2	6	6	5
O=c1ccc2ccc(OCCOc3cccc(Cl)c3)cc2o1	-33	-59	2	/	/	/
O=Cc1[nH]c2ccccc2c1N(C(=O)CCl)c1ccc([N+](=O)[O-])cc1	-7	84*	-3	-2	/	-2
COc1cccc(-c2nc(CS(=O)(=O)CC(=O)Nc3cc(F)ccc3F)c(C)o2)c1	-12	17	3	/	/	/
C/C(Cl)=C\Cn1c(O)c(N=NC(N)=S)c2cc(Br)ccc21	-8	70*	30*	4	31	4
COc1ccc(NC(=O)CSc2nnc3n2CCCCC3)cc1	-19	2	-3	3	-9	-1
CC(=O)O[C@H]1C(=O)[C@]2(C)[C@H]([C@H](OC(=O)c3ccccc3)[C@]3(O)C[C@H](OC(=O)[C@H](O)[C@@H](NC(=O)c4ccccc4)c4ccccc4)C(C)=C1C3(C)C)[C@]1(OC(C)=O)CO[C@@H]1C[C@@H]2O	/	95*	/	/	/	/
O=C(NCCCN1CCCC1=O)C(=O)NCC1OCCCN1S(=O)(=O)c1cc(F)ccc1F (centres undefined)	-10	8	-3	/	/	/
O=C(COC(=O)c1ccccc1C(=O)c1ccc(Cl)c([N+](=O)[O-])c1)NC1CC1	-10	-23	-7	-5	48*	-2
O=S(=O)(Nc1c(F)cccc1F)c1ccc(Cl)nc1	/	-6	/	/	/	/
Oc1ccc(Nc2nc(-c3ccc4ccccc4c3)cs2)cc1	-190	-210	4	57*	2	99*
CCOC(=O)C1CCN(C(=O)c2ccc(Cl)c(S(=O)(=O)N3CCOCC3)c2)CC1	-27	3	1	92*	0	-5

Screening results as filed in PubChem BioAssay.
